# Measurements from PubChem BioAssay (NCI).
# Several values for one entry are separate records, joined by “and”; a condition that tells them apart may be missing. Equal entries are not always repeated. This is part of a sample that, as a whole, favours compounds with a hit. Of some 83,000 tested, about 20% had one in any assay.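 The endpoint reported here, percent growth, reads 100 for growth as untreated, 0 for no net growth and -100 for all cells dead.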 Activity calls are given as the source filed them. How the source made its calls: active means growth percent below 10; inactive means the rest.
# System: MDA-MB-468 breast
# Experiment: NCI-60 one-dose screen, 48 h (100 = growth as untreated, 0 = no growth, -100 = all killed)
# Details: 10 µM unless noted
row,SMILES,growth
1,CCCCCCCCCC(=O)Oc1ccc(/C(=C(/C)c2ccccc2)c2ccc(OCCN3CCCC3)cc2)cc1,-29.4% (active)
2,CCC(=O)Sc1ccccc1C(=O)Nc1ccc(Cl)cc1,27% (inactive)
3,CC(=O)C1N=NCC1c1ccccc1 (stereo not given),102% (inactive)
4,O=c1cc(-c2ccccc2)oc2cc(OCc3cn(Cc4ccc(F)cc4)nn3)cc(OCc3cn(Cc4ccc(F)cc4)nn3)c12,38.7% (inactive)
5,COc1ccc2cc(-c3ccnc4c(N=Nc5ccc(Cl)cc5)c(N)nn34)ccc2c1,98.8% (inactive)
6,OCCOCC(F)(F)F,106% (inactive)
7,Nc1nc(N)c2c(ccc3nccc32)[nH]1,34.9% (inactive)
8,CN1CCN(c2ccc(OC(F)(F)F)c(Nc3ncc4c(n3)-c3c(c(C(N)=O)nn3CCO)CC4)c2)CC1,9.13% (active)
9,O=C(Cn1ccc(=O)[nH]c1=O)c1ccc([N+](=O)[O-])o1,44.4% (inactive)
10,O=c1c2ccccc2n2cnc3ccc(Cl)c1c32,79.1% (inactive)
11,c1ccc2cc(Cn3cc[n+](Cc4ccc5ccccc5c4)c3)ccc2c1,-23.7% (active)
12,COC(=O)[C@]12CC[C@@H](C)[C@H](C)[C@@H]1C1=CC[C@@H]3[C@@]4(C)C[C@@H](OC(C)=O)[C@H](O)[C@@](C)(COC(C)=O)[C@@H]4[C@H](O)C[C@@]3(C)[C@]1(C)CC2,-90.2% (active)
13,C=CC(=O)Nc1cccc(Oc2nccc(Nc3nnc(-c4ccc(Br)cc4)s3)n2)c1,114% (inactive)
14,CC1=C(C)C(=O)C(Nc2ccc3c(c2)OCCO3)=C(Br)C1=O,28.1% (inactive)
15,Cc1nnc(-n2c(O)cc(=O)n(-c3ccccc3)c2=S)nc1/C=C/c1ccc(N(C)C)cc1,25.8% (inactive)
16,C=C1C(=O)O[C@H]2[C@H]1CC/C(COC(=O)c1cn(C)c3ccccc13)=C\CC[C@@]1(C)O[C@@H]21,-66.4% (active)
17,CN1CCN(c2nc(-c3csc(-c4ccncc4)n3)cc3ccccc23)CC1,25.8% (inactive)
18,CCN1CCN(c2nc3ccccc3c3c(=O)c4ccccc4sc23)CC1,35.5% (inactive)
19,C#C[C@]1(O)CC[C@H]2[C@@H]3CC=C4c5sc(Nc6cc(Cl)ccn6)nc5CC[C@]4(C)[C@H]3CC[C@@]21C,28.6% (inactive)
20,COc1ccc(S(=O)(=O)NCCCNc2nccc(-n3cnc4ccccc43)n2)cc1,77.2% (inactive)

row,SMILES,growth
1,CC(=O)Oc1cc2ccccc2cc1C(C)C,98.8% (inactive)
2,O=C(/C=C/c1ccccc1)Nc1ncc(Cc2ccccc2Cl)s1,8.79% (active)
3,Cc1ccc(Cc2cnc(NC(=O)c3cc(Br)cs3)s2)cc1,30% (inactive)
4,COC(=O)Nc1ccc2ccc3c(NC(=O)OC)ccc4ccc1c2c43 (tested in a mixture with another compound),40.9% (inactive)
5,CC(C)(C)c1ccc(O)c(-c2ccccc2)c1,140% (inactive)
6,O=C(Cn1c(=O)sc2ccccc21)NNS(=O)(=O)c1ccccc1[N+](=O)[O-],107% (inactive)
7,CCC12CCC[N+]3([O-])CCC4(C(=Nc5ccccc54)C(O)(C(=O)OC)C1)C23 (stereo not given),112% (inactive)
8,Cc1cc[c-]cc1.Fc1c[c-]c(-c2ccccn2)c(F)c1.[Pt+2].c1ccc(P(C[PH+](c2ccccc2)c2ccccc2)c2ccccc2)cc1,-2.46% (active)
9,CCC(=O)N1C/C(=C/c2ccc(Br)cc2)C(=O)/C(=C/c2ccc(Br)cc2)C1,-91.5% (active)
10,COCc1nc2ccccc2[nH]1,102% (inactive)
11,CC[C@@H](c1ccc(O)c(O)c1)[C@@H](CC)c1ccc(O)c(O)c1,53.1% (inactive)
12,CC(=O)O[C@H]1C[C@@]2(C)[C@@H](C[C@@H](O)[C@H]3[C@@]4(C)CC[C@H](N5CCCC5)[C@@H](C)[C@@H]4CC[C@@]32C)/C1=C(\CCC=C(C)C)C(=O)O,94.6% (inactive)
13,CC(=O)Nc1cccc2cc(O)ccc12,112% (inactive) and 101% (inactive) and 110% (inactive)
14,C[C@]12CC[C@@H]3c4ccc(O)cc4C[C@@H](O)[C@H]3[C@@H]1CC[C@@H]2O,98.1% (inactive)
15,CCCCN(CCCC)CCCOC(=O)c1ccc(N)cc1,47.5% (inactive)
16,COc1cnc2c(c1)C(=O)c1c-2n(CCCN2CCN(CCO)CC2)c(=O)c2cc([N+](=O)[O-])ccc12,76.6% (inactive)
17,CCCCN(CCCC)c1ccc(C(=N)c2ccc(N(CCCC)CCCC)cc2)cc1,-92.9% (active)
18,CCNC(=O)N1CCc2cc(OC)c(OCCc3ccc(OC)nc3)cc2C1c1ccc(C)cc1C (stereo not given),8.04% (active)
19,Cn1c(=O)[nH]c(=O)c2nc3c(nc21)-c1ccccc1C3=O,82.8% (inactive)
20,Cc1cc(C)c(N2C(=O)CC(Nc3ccc(Cl)cc3Cl)C2=O)c(C)c1 (stereo not given),96.1% (inactive)
